Drawing on PubChem BioAssay (EPA / NIEHS), this text covers outcome and AC50 for 44 compounds.

Records with an inconclusive call do not appear. More than one record can exist for a structure, and the calls need not agree. Active and inactive are the calls of the source. The calls were made as follows, unless noted: active = hit-call score of the fitted dose curve at least 0.9, where 1 is the maximum; inactive = score below 0.9.

A short description of test [1]: BSK_SAg_PBMCCytotoxicity: PBMC Cytotoxicity Assessment in the BioMAP Diversity Plus: SAg Assay (AID 2283093).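 Also: PBMC viability measured as Alamar Blue reduction fluorescence at 546/580 nm; fitted both ways against DMSO so a hit may be loss or gain of signal.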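 As to AC50: PBMC superantigen activated with SEB plus TSST-1 one hour after compound addition.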 The settings on record: primary human HUVEC with PBMC. The gist of the method: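 Compound added to 75,000 PBMC/well for 1 h; SEB and TSST-1 then added at 20 ng/mL final each; 90 h incubation; Alamar Blue 6 h; read 546/580 nm ex/em. Activity fitted bidirectionally relative to DMSO baseline.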

Read-out in test [2]: Interleukin-8 (IL8), CXCL8 (gene 3576)
The experiment in a line: BSK_SAg_IL8: BioMAP Diversity Plus: SAg Assay for Interleukin-8 (IL8) Biomarker Activity (AID 2283094). The settings on record: primary human HUVEC with PBMC; actives raise or lower the signal. The gist of the method:
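Human umbilical vein endothelial cells co-cultured with peripheral blood mononuclear cells; IL-8 measured by ELISA 24 h after chemical dosing. Bidirectional concentration-response fitting used DMSO as negative control and activity baseline.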

Test [3] can be described thus: BSK_SAg_Proliferation: Cell Proliferation Assessment in the BioMAP Diversity Plus: SAg Assay (AID 2283095).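 Also: relative cell number as total protein by SRB absorbance in sub-confluent culture.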 The settings on record: primary human HUVEC with PBMC. The gist of the method: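 Human umbilical vein endothelial cells co-cultured with peripheral blood mononuclear cells; total protein measured by sulforhodamine B staining (0.1% SRB after 10% TCA fixation), absorbance at 560 nm, at 96 h. Bidirectional fit against DMSO baseline.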

A short description of test [4]: BSK_SAg_SRB: Viability Assessment in the BioMAP Diversity Plus: SAg Assay (AID 2283096).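 Also: cells read one day after compound addition; hits may be either gain or loss of signal compared with DMSO.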 The settings on record: primary human HUVEC with PBMC. The gist of the method: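 Total protein by sulforhodamine B staining, 24 h after dosing, in HUVEC–PBMC co-culture; DMSO-referenced bidirectional fitting.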
The target of test [5] is human CYP19A1, CYP19A1 (gene 1588) (UniProt P11511). Description: NVS_ADME_hCYP19A1: NovaScreen (NVS) CYP450-related Enzyme Activity (ADME) Assay for human CYP19A1 (AID 2283098; active = hit-call score of the fitted dose curve at least 0.9, where 1 is the maximum;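 as to AC50: potency for inhibitors seen as loss of fluorescent enzyme signal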). The procedure, abridged: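 Biochem, cell-free; recombinant enzyme + specific substrate; fluorescence intensity at 0.5 h post-dose; 10 uM duplicate primary, conc. series for actives; acetonitrile = negative control/baseline; positive and negative controls on every plate.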

Test [6] concerns the target human CYP2B6, CYP2B6 (gene 1555) (UniProt P20813). Description: NVS_ADME_hCYP2B6: NovaScreen (NVS) CYP450-related Enzyme Activity (ADME) Assay for human CYP2B6 (AID 2283101; active = hit-call score of the fitted dose curve at least 0.9, where 1 is the maximum). The gist of the method: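 Recombinant protein, specific fluorescent substrate, read at 1 h post-dosing. Primary: single 10 uM, duplicate; follow-up: concentration series. Activity = signal loss vs acetonitrile baseline, with positive and negative controls on every plate.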

Test [7] addresses human CYP1A2, CYP1A2 (gene 1544) (UniProt P05177). The experiment in a line: NVS_ADME_hCYP1A2: NovaScreen (NVS) CYP450-related Enzyme Activity (ADME) Assay for human CYP1A2 (AID 2283102; active = hit-call score of the fitted dose curve at least 0.9, where 1 is the maximum;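 as to AC50: fluorescence from turnover of a fluorogenic substrate by recombinant insect-cell CYP1A2; potency for inhibition since loss of fluorescence marks reduced CYP1A2 activity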). The gist of the method: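 Enzyme activity of insect-cell-expressed human CYP1A2 measured by fluorescence 0.5 h after compound addition, relative to acetonitrile. Compounds first tested in duplicate at 10 uM, actives followed up in concentration series.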

In test [8] the target is human CYP1A1, CYP1A1 (gene 1543) (UniProt P04798). Description: NVS_ADME_hCYP1A1: NovaScreen (NVS) CYP450-related Enzyme Activity (ADME) Assay for human CYP1A1 (AID 2283100; active = hit-call score of the fitted dose curve at least 0.9, where 1 is the maximum). The procedure, abridged: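 Chemicals were first tested in duplicate at 10 uM, and those passing a 30% inhibition threshold were rerun as concentration series topping at 20 uM. Fluorescence read-out of recombinant enzyme turnover after 1 h, relative to acetonitrile.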

Test [9] concerns the target Cytochrome P450 2C18 (Homo sapiens) (UniProt P33260). The experiment in a line: NVS_ADME_hCYP2C18: NovaScreen (NVS) CYP450-related Enzyme Activity (ADME) Assay for human CYP2C18 (AID 2283103). The gist of the method: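 Cell-free recombinant human CYP2C18 with fluorogenic substrate; fluorescence intensity read 0.5 h after dosing. Single-point screen at 10 uM in duplicate, then concentration-response up to 20 uM; loss of signal fitted against acetonitrile baseline.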

Test [10] concerns the target human CYP2A6, CYP2A6 (gene 1548) (UniProt P11509). Description: NVS_ADME_hCYP2A6: NovaScreen (NVS) CYP450-related Enzyme Activity (ADME) Assay for human CYP2A6 (AID 2283099; active = hit-call score of the fitted dose curve at least 0.9, where 1 is the maximum). The procedure, abridged: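 Compounds screened at 10 uM (duplicate) and, if active, titrated to a 20 uM top concentration against insect-cell-expressed CYP2A6. Loss of fluorescent product signal after 0.5 h, relative to acetonitrile baseline, indicates inhibition.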

human CYP1A1, CYP1A1 (gene 1543), sequence (P04798 whole entry, looked up): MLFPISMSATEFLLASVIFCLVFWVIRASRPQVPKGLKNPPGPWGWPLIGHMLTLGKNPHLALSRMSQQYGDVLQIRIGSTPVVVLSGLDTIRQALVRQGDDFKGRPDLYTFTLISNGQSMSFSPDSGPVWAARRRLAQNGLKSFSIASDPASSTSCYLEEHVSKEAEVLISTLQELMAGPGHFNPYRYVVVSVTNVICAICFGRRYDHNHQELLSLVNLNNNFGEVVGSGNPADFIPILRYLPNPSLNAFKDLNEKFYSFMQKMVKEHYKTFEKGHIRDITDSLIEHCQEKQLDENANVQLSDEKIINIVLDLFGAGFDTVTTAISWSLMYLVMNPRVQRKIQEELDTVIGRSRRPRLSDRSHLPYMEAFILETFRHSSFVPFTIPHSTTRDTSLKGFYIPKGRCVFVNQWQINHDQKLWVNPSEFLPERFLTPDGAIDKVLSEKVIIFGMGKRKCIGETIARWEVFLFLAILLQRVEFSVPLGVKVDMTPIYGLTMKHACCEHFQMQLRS
human CYP19A1, CYP19A1 (gene 1588), sequence (P11511 whole entry, looked up): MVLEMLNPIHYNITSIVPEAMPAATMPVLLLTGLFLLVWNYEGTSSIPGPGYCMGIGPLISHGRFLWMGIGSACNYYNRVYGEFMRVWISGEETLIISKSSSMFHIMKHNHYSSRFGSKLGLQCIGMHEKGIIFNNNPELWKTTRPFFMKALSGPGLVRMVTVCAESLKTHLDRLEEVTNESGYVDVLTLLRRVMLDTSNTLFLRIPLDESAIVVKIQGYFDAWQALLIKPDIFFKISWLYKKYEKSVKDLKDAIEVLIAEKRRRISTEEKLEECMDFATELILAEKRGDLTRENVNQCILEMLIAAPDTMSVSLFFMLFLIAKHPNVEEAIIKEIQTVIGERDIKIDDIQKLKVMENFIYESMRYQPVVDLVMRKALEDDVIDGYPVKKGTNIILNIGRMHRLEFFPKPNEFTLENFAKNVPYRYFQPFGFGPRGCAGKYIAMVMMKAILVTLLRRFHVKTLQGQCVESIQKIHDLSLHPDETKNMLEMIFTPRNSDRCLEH
human CYP2B6, CYP2B6 (gene 1555), sequence (P20813 whole entry, looked up): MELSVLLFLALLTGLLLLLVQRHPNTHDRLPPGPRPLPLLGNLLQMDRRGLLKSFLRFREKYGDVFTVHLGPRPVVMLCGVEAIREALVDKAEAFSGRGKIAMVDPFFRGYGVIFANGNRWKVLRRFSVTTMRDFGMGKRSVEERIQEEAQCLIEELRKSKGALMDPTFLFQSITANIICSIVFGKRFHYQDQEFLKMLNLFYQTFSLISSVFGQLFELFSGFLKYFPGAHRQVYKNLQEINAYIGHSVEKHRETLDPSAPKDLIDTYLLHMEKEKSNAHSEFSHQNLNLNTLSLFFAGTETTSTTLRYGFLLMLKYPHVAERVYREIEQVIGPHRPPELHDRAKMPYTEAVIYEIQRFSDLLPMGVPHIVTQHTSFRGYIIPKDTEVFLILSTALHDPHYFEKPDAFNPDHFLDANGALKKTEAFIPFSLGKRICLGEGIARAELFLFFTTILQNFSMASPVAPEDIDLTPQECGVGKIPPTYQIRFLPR
human CYP1A2, CYP1A2 (gene 1544), sequence (P05177 whole entry, looked up): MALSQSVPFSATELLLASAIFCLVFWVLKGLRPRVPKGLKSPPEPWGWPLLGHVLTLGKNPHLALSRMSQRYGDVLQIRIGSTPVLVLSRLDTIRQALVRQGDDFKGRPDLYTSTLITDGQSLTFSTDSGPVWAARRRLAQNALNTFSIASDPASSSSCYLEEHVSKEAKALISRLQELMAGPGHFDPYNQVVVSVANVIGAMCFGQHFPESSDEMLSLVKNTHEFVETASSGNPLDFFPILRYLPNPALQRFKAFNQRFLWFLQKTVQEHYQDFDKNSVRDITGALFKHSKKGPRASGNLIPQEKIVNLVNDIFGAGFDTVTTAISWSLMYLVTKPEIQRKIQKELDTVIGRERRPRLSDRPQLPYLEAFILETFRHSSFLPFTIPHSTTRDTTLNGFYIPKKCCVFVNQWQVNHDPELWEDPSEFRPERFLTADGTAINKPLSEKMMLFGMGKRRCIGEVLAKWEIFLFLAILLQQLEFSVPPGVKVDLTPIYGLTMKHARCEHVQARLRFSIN
Cytochrome P450 2C18 (Homo sapiens), sequence (P33260 whole entry, looked up): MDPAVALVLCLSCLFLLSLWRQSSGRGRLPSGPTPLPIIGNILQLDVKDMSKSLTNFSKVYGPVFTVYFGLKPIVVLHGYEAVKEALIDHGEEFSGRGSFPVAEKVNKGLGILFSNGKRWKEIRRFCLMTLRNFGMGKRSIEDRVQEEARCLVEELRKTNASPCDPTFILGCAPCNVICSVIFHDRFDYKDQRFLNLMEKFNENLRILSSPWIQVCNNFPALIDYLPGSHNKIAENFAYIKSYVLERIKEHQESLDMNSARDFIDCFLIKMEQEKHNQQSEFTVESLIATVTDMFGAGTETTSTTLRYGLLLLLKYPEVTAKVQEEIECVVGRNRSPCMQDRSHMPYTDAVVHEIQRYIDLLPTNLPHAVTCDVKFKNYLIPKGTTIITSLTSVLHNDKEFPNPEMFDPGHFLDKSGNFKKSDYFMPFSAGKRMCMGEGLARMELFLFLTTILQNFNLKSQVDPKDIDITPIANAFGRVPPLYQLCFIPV
human CYP2A6, CYP2A6 (gene 1548), sequence (P11509 whole entry, looked up): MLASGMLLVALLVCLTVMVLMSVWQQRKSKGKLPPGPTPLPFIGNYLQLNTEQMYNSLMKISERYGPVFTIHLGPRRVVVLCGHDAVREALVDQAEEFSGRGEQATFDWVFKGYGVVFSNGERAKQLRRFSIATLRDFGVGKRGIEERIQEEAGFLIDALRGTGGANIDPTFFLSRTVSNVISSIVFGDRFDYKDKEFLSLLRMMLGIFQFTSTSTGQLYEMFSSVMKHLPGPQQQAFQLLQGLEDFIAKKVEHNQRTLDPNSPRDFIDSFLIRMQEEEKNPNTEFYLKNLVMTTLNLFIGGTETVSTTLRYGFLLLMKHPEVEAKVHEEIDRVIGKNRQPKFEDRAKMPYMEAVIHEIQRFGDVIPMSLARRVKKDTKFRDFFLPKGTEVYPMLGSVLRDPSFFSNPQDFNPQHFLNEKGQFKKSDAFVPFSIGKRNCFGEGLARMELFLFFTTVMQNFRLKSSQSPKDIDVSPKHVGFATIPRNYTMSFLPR

The AC50 is the midpoint of the concentration-response curve, whichever way the signal moves. With `OCc1ccco1`, the result in test [1], in test [2], in test [4] and in [5] was inactive. For the same compound, the concentration at half-maximal activity (AC50) in test [3] was 26.7 µM (active).

Turning to `CC(C)(C)CC(C)(C)c1ccc(O)cc1`, the half-maximal activity concentration (AC50) in [1] was 8.43 µM (active); in [2] it was 10.2 µM (active); in test [3], 5.84 µM (active); in test [4] it was 11.3 µM (active); in test [6], 6.7 µM (active).

For the compound `O=C(O)CCC(F)(C(F)(F)F)C(F)(F)F`, the outcome in [1], in test [2], in [3] and in [4] was inactive.

With `CC(=O)OC(c1ccccc1)C(Cl)(Cl)Cl` (stereo unspecified), the half-maximal activity concentration (AC50) in [2] was 13.4 µM (active). The result in [2], in test [3] and in test [4] was inactive.

Take `COP(=S)(OC)Oc1c(Cl)cc(C)cc1Cl`: the result in test [1], in [2] and in [4] was inactive. For the same compound, the half-maximal activity concentration (AC50) in test [3] was 31.6 µM (active).

Take `CC(C)(OO)c1ccccc1`: the outcome in test [2], in test [3] and in test [4] was inactive.

`CCCCC(CC)CO[N+](=O)[O-]` (stereo unspecified): the result in [2], in [3] and in test [4] was inactive.

In the case of `Oc1cccc2cccnc12`, the result in test [2], in test [4] and in [5] was inactive. The AC50 in [3] was 4.71 µM (active).

On to `BrCCBr`, for which the outcome in test [2], in test [3] and in [4] was inactive.

As to `O=C(O)C(F)(F)C(F)(F)C(F)(F)C(F)(F)C(F)(F)C(F)(F)F`, the outcome in test [2], in test [3] and in test [4] was inactive.

With `C=C(C)C(=O)[O][Sn]([CH2]CCC)([CH2]CCC)[CH2]CCC`, the AC50 in test [2] was 0.31 µM (active); in test [3], 0.188 µM (active); in test [4], 0.148 µM (active).

`ClCC(Cl)CCl`: the outcome in test [2], in [3] and in [4] was inactive.

With `CCOP(=S)(OCC)SCCS(=O)(=O)CC`, the result in [2], in test [3] and in [4] was inactive.

For the compound `O=C(O)C(Cl)(Cl)Cl`, the result in test [2], in test [3] and in test [4] was inactive.

For `CCCCCCCCC(=O)NCc1ccc(O)c(OC)c1`, the outcome in test [2], in test [3] and in test [4] was inactive.

Take `Nc1ncc([N+](=O)[O-])s1`: the outcome in test [2], in test [3] and in test [4] was inactive.

`O=C(Nc1ccc2[nH]ccc2c1)c1cc2cc(F)ccc2n1Cc1cccc(F)c1`: the concentration at half-maximal activity (AC50) in test [2] was 6.87 µM (active); in test [3], 6.62 µM (active); in test [4], 14.6 µM (active). In [7], the call was inactive.

Take `Fc1ccc(C2(Cn3cncn3)OC2c2ccccc2Cl)cc1` (stereo unspecified): the results for the AC50 in [5] and in test [7] were 1.86 µM (active) and 5.36 µM (active), respectively.

Take `[O-][Cl+2]([O-])O`: the AC50 in [5] was 5.58 µM (active).

For `CCC(C)(C)c1ccc(O)c(C(C)(C)CC)c1`, the AC50 in test [2] is 9.58 µM (active); in [3] it was 7.43 µM (active); in test [4], 14.6 µM (active).

For the compound `O=C(OC1CCCCC1)c1ccccc1C(=O)OC1CCCCC1`, the results for the AC50 in test [2], in test [3] and in [4] were 20.9 µM (active), 17.3 µM (active) and 20.9 µM (active), respectively.

Turning to `ClC1(Cl)C2(Cl)C3(Cl)C4(Cl)C(Cl)(Cl)C5(Cl)C3(Cl)C1(Cl)C5(Cl)C24Cl` (stereo unspecified), the outcome in test [2], in test [3], in test [4] and in [8] was inactive.

Consider `CC1(C)CCC(Cc2ccc(Cl)cc2)C1(O)Cn1cncn1` (stereo unspecified), for which the compound was classed as inactive in test [8].

Consider `CC(C)c1ccc(CO)cc1`, for which the outcome in test [2], in [3] and in [4] was inactive.

In the case of `Clc1ccc(C2(Cn3cncn3)CC(Br)CO2)c(Cl)c1` (stereo unspecified), the half-maximal activity concentration (AC50) in [5] is 5.55 µM (active); in test [6] it was 1.16 µM (active); in test [9], 6.47 µM (active). Moreover, the compound was called inactive in test [8].

Consider `O=c1[nH]c(=O)[nH]c(=O)[nH]1`, for which, in test [2], the half-maximal activity concentration (AC50) was 32.6 µM (active). For the same compound, the result in [3] and in [4] was inactive.

For `COC[C@H](C)N(C(=O)CCl)c1c(C)csc1C`, the outcome in test [2], in [3] and in test [4] was inactive.

With `C(=NC1CCCCC1)=NC1CCCCC1`, the AC50 was 3.97 µM (active) in test [2], 0.499 µM (active) in test [3] and 30 µM (active) in [4].

Turning to `C[C@]12CCC(=O)C[C@@H]1CC[C@@H]1[C@@H]2CC[C@]2(C)[C@@H](O)CC[C@@H]12`, the outcome in test [2] and in test [3] was inactive. In [4], the AC50 was 25.7 µM (active).

As to `Cc1ccccc1N`, the result in test [2], in test [3] and in test [4] was inactive.

For the compound `CC(C)(C)c1cc(O)ccc1O`, the half-maximal activity concentration (AC50) in test [2] is 7.38 µM (active); in [3], 1.94 µM (active); in test [4], 15.3 µM (active). Moreover, the call in test [10] was inactive.

Regarding `CCOC(=O)Nc1cccc(OC(=O)Nc2ccccc2)c1`, the AC50 in test [7] is 11.4 µM (active).

With `CC(=O)[O][Hg][c]1ccccc1`, the concentration at half-maximal activity (AC50) in [2] is 11.9 µM (active); in [3] it was 0.259 µM (active); in [4] it was 1.63 µM (active); in test [8] it was 16 µM (active); in test [6] it was 6.73 µM (active); in test [7] it was 3.31 µM (active).

Regarding `CC(=O)C=C(C)C`, in test [5], the outcome was inactive.

In the case of `ClC1=C(Cl)[C@]2(Cl)[C@H]3[C@H]([C@H]4C=C[C@H]3C4)[C@@]1(Cl)C2(Cl)Cl`, the outcome in test [2] was inactive. Also, the results for the concentration at half-maximal activity (AC50) in test [3] and in test [4] were 20 µM (active) and 5.42 µM (active), respectively.

Regarding `CCC(=O)C(CC(C)N(C)C)(c1ccccc1)c1ccccc1` (stereo unspecified), the result in [2], in [3] and in test [4] was inactive.

Take `O=C1C(Cl)=C(Cl)C(=O)c2ccccc21`: in [5], the AC50 was 7.68 µM (active).

Turning to `NC(=O)O`, the result in test [2], in test [3] and in test [4] was inactive.

Turning to `COP(=S)(OC)Oc1cc(Cl)c(Cl)cc1Cl`, the outcome in test [2], in test [3] and in test [4] was inactive.

`COC(=O)c1sccc1S(=O)(=O)NC(=O)Nc1nc(C)nc(OC)n1`: the outcome in test [2], in [3] and in test [4] was inactive.

As for `COP(=S)(OC)Oc1ccc(Sc2ccc(OP(=S)(OC)OC)cc2)cc1`, the AC50 in test [2] is 9.59 µM (active); in [3], 28.8 µM (active); in [7], 7.61 µM (active); in [9], 5.83 µM (active). In test [4], the result was inactive.

With `CN(C)N=O`, the outcome in [2], in [3] and in test [4] was inactive.

As to `CCC[CH2][Sn]([Cl])([Cl])[Cl]`, the compound was classed as inactive in test [5].

Turning to `CCNc1nc(NC(C)(C)C)nc(SC)n1`, the result in test [2], in test [3] and in [4] was inactive.
